FBW7 activator: human FBW7 E3 ligase activation, primary screen; 0.13% of 650,000 active; AlphaScreen FBW7–phospho-cyclin E peptide binding, activator screen; normalized activity (activation), % at 26.1 µM; Q969H0; in the data active = normalized activity above about 1.9%;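 also: purified mutant Fbw7 with reduced substrate affinity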
MITF inh: inhibitors of human MITF. O75030. AlphaScreen MITF homodimerization, bead proximity signal. inhibition, % at 2.6 µM. 0.91% of 650,000 active. AID 1259374; in the data active = inhibition above about 50%
TEAD-YAP inh: TEAD-YAP interaction inhibition. HEK-TIYL cells, TEAD-Gal4/YAP UAS-luciferase luminescence. inhibition, % at 9.12 µM. 1.4% of 640,000 active; in the data active = inhibition above about 32%
GPR151 activ: activators of human GPR151; Q8TDV0; PathHunter beta-arrestin GPR151 cells, luminescence; activation, % at 11.2 µM; 1% of 650,000 active; in the data active = activation above about 4.9%
GPR151 conf act: confirmation of human GPR151 activators; 6,700 tested, under 10 active; activation, % at 11.2 µM; AID 1508609; GPR151 PathHunter beta-arrestin cells, luminescence, 90 min; % of EA-reagent control over plate median; shares compounds with GPR151 activ;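 active = mean percent activation across replicates above the confirmation screen cutoff of 4.91%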
GPR119 counter: GPR119 activation, counter-screen for GPR151 activators; 0.3% of 6,700 active; GPR119 PathHunter beta-arrestin cells, luminescence, 90 min; 0 = compound-well median, 100 = enzyme-acceptor control; activation, % at 11.2 µM; shares compounds with GPR151 activ;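 active = mean percent activation in the counterscreen above 29.09%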;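 also: counterscreen on off-target GPR119 to flag nonselective hits from the GPR151 activator screen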
Of the large screens only hits and unclear results are named; the others gave an inactive call (follow-up assays come after a bar, where shown); ! = repeats disagree. The list is not random: actives were taken first. Their share in the collection is about 3.5%.

Cc1ccccc1Nc1nc(N)nc(COC(=O)c2cc(=O)c3ccccc3o2)n1	GPR151 activ 8.0 | GPR151 conf act inactive | GPR119 counter inactive
Cc1ccc([N+](=O)[O-])cc1S(=O)(=O)Nc1cccc(-c2cn3cccnc3n2)c1	GPR151 activ 6.1 | GPR151 conf act inactive | GPR119 counter inactive
COc1ccc(OCCNS(=O)(=O)c2ccc3c(c2)oc2ccccc23)cc1	none
C[C@H]1C(=O)N2CCN(Cc3ccc(F)c(F)c3)C[C@@H]2C(=O)N1C	GPR151 activ 6.8 | GPR151 conf act inactive | GPR119 counter inactive
CC(C)(COC(=O)c1cccc2ccccc12)N=C1NS(=O)(=O)c2ccccc21	GPR151 activ 6.1 | GPR151 conf act inactive | GPR119 counter inactive
O=C1CSC(c2ccccc2F)N1c1cc(Cl)cc(Cl)c1 (configuration not stated)	none
CCOC(=O)c1c(C)oc2ccc(N(C(=O)c3ccc(C)cc3)S(=O)(=O)c3ccc(C)cc3)cc12	GPR151 activ 5.0 | GPR151 conf act inactive | GPR119 counter inactive
COc1ccc(-c2[nH]nc3c2C(c2c[nH]c4ccccc24)C(C#N)=C(N)O3)cc1OC (configuration not stated)	GPR151 activ 6.4 | GPR151 conf act inactive | GPR119 counter inactive
COc1ccc(CNc2nc3ccccc3n2CCN2CCOCC2)cc1OC	GPR151 activ 10.0 | GPR151 conf act inactive | GPR119 counter inactive
OCCNCCCCOc1ccc(OCc2ccccc2)cc1	GPR151 activ 6.2 | GPR151 conf act inactive | GPR119 counter inactive
Cc1ccc(C(C)C)c(OCC(=O)Nc2ccc(NC(=O)c3ccc(C(C)(C)C)cc3)cc2)c1	none
CCCNC(=O)c1ccc2nc(N3CCN(Cc4ccc5c(c4)OCO5)CC3)sc2c1	none
OCCOc1ccc(CN2CCN(Cc3ccc(F)c(F)c3)C(CCO)C2)cc1 (configuration not stated)	GPR151 activ 6.8 | GPR151 conf act inactive | GPR119 counter inactive
COc1ccc(C(=O)Nc2ccc(C(=O)N/N=C/c3ccc(O)cc3O)cc2)cc1	GPR151 activ 8.6 | GPR151 conf act inactive | GPR119 counter inactive
